About 19,000 (20%) of roughly 96,000 compounds were called active. Not all results are given here. Unmarked numbers belong to inactive results.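 The calls were made as follows: active = blocking of liver enzyme CYP2C9 beyond about 50% at 5 µM (limit read from the data); inactive = the rest.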

The target in this experiment is Cytochrome P450 2C9 (Homo sapiens) (UniProt P11712). Briefly: blockers of cytochrome P450 2C9 activity – biochemical, luminescence, ADME assay, primary screen (AID 777). The note with it: CYP2C9 Supersomes, luciferin-H conversion, at 5 µM, hits give high values.
Sequence of Cytochrome P450 2C9 (Homo sapiens) (P11712 whole entry, looked up): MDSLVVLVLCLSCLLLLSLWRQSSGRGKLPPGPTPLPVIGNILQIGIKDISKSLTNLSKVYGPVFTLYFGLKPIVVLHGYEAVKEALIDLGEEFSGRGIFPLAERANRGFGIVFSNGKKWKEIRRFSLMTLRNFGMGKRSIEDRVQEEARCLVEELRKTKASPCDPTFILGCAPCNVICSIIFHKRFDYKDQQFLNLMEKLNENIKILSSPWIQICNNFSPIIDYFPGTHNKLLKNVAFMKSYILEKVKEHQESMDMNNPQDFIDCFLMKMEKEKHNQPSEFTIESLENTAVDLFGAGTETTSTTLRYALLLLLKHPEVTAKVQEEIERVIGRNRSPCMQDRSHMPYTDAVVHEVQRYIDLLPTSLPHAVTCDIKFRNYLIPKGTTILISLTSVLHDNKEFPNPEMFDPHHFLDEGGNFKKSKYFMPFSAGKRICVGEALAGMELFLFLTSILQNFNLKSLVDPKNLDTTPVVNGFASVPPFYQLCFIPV
For the compound `COc1ccc(C(=O)OCC(=O)NCC2CCCCC2)cc1S(=O)(=O)N1CCCc2ccccc21`, the inhibition was 9.6%.

For the compound `COc1cc(OC)cc(C(=O)Nc2ncc3c(n2)CC(C)(C)CC3=O)c1`, the inhibition is -12.1%.

For the compound `Cc1nn(Cc2ccccc2Cl)c(C)c1NC(=O)Cn1nc([N+](=O)[O-])c(Cl)c1C`, the inhibition is 11%.

Consider `O=C(OCN1C(=O)c2ccccc2C1=O)/C(=C\c1ccco1)NC(=O)c1ccccc1`, for which the inhibition is 14%.

Turning to `COc1ccc(-c2c(C(C)=O)c(C)nc3sc4c(=O)n(-c5ccc(C)cc5)nnc4c23)cc1`, the inhibition was 85.6% (active).

On to `CNC(=O)c1csc(-c2ccccc2)n1`, for which the inhibition was 13.2%.

With `CCCOc1cccc(C(=O)Nc2nnn(CCC)n2)c1`, the inhibition is 38.6%.

Turning to `CC1CCN(CC(=O)c2c[nH]c3ccccc23)CC1`, the inhibition is 4.9%.

In the case of `COc1cccc(OCc2cc(/C=N/NC(=O)c3nc(Cl)c(Cl)c(N)c3Cl)ccc2OC)c1`, the inhibition was 84% (active).

Take `CCCCN(CC)CCCNC(=O)CS(=O)(=O)Cc1nc(-c2cccc(OC)c2)oc1C`: the inhibition was -5.6%.

In the case of `O=C(O)CCN1C(=O)CC2(CCCCC2)C1=O`, the inhibition was 11.2%.

For the compound `O=c1[nH]c(-c2ccccc2)c(-c2ccccc2)[nH]1`, the inhibition is 17.9%.

Turning to `COCCOC(=O)C1=C(C)NC(=O)NC1c1ccc(Cl)cc1` (stereo not drawn), the inhibition is -3%.

With `C=CCOc1ccc(C2/C(=C(\O)c3c(C)[nH]c(C(=O)OC)c3C)C(=O)C(=O)N2CCN(C)C)cc1` (stereo not drawn), the inhibition was -6.1%.

In the case of `CC1C(c2ccccc2)=[N+]([O-])C2(CCCC2)N1O` (stereo not drawn), the inhibition was 37.7%.

Consider `O=C(NCCN=C1NS(=O)(=O)c2ccccc21)c1ccc(S(=O)(=O)N2CCOCC2)cc1`, for which the inhibition is 46.2%.

`COC(=O)c1ccccc1NC(=O)CSc1ccccn1`: the inhibition was -10.9%.

In the case of `O=C(OCCO)c1cc(Cl)c(C(=O)OCCO)cc1Cl`, the inhibition is 48.4%.

`Cc1ccccc1OCC(=O)NCC(=O)OCC(=O)c1ccc2ccccc2c1`: the inhibition was -61.4%.

Consider `CCC1CCCCN1CCCNC(=O)Cn1nc(-c2ccccc2)ccc1=O` (stereo not drawn), for which the inhibition was 9.1%.

For the compound `Cc1noc(C)c1S(=O)(=O)N1CCCC(C(=O)Nc2nccs2)C1` (stereo not drawn), the inhibition is 56.5% (active).

In the case of `COc1ccccc1N1CCN(CCCCOc2ccc(F)cc2)CC1`, the inhibition is 12%.

As to `COCCOC(=O)C1=C(C)NC(=O)CC1c1cc2c(cc1Br)OCO2` (stereo not drawn), the inhibition was 8.2%.

For the compound `CC1CC2=C(CC1/C=N/NC(N)=S)C(C)(C)CCC2` (stereo not drawn), the inhibition is 43.1%.

Turning to `O=C(COc1ccc(Br)cc1F)NC1CCN(Cc2ccccc2)CC1`, the inhibition is 28.8%.

Take `Cc1ccc(C2CC(c3cccc(C)c3)n3nc(N)nc3N2)cc1` (stereo not drawn): the inhibition is 11.1%.

In the case of `CCOC(=O)N1CCN(Cc2nc3c(c(=O)n(C)c(=O)n3C)n2Cc2ccccc2)CC1`, the inhibition was 9.9%.

`COc1ccc(Nc2oc(-c3ccccc3Cl)nc2C#N)cc1`: the inhibition is 47%.

On to `Cc1cc(NC(=O)CCC(=O)N(c2cccc(F)c2)C(C(=O)NC2CCCC2)c2ccncc2)no1` (stereo not drawn), for which the inhibition was 77.9% (active).

Regarding `Cc1ccc(NC(=O)NCC(c2cccnc2)N2CCOCC2)cc1` (stereo not drawn), the inhibition was 2.5%.

As to `CC(=O)c1c(N2CCOCC2)nc(=S)n(-c2cc(C)ccc2C)c1C`, the inhibition is -8.6%.

With `N#CC(C(=O)c1ccc(S(=O)(=O)N2CCCCCC2)cc1)c1nc2ccccc2[nH]1` (stereo not drawn), the inhibition was 67.8% (active).

Consider `CN1C(=O)c2ccc(NC(=O)C3CCCCC3)cc2C1=O`, for which the inhibition is 3.3%.

The values are drawn from PubChem BioAssay AID777 (Sanford-Burnham Center for Chemical Genomics, 2007).
